Test results as given in PubChem BioAssay AID1159580 (chemical genetic matrix, 2015).
In all, about 5,500 compounds went through this assay and about 2,000 (36%) were called active. About 18% were inconclusive and are not listed. Cut-off read from the data, not from the text of the source: active = normalized growth mostly below about 0.91 (no sharp cut-off); inconclusive = no clear call, values can overlap the other calls; inactive = mostly above about 0.92. Some of the results follow.

Experiment: chemical genetic growth profiling, strain panel (AID 1159580);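 note: tested at 20 µM; growth read once vehicle control cultures reached saturation at 30 °C; 1 = growth at the plate median or of vehicle wells; lower values mean less growth of the strain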
Details: S. cerevisiae deletion strains, growth OD
[1] = locus YAL013W, strain DEP1, active compounds read low
[2] = locus YGR078C, strain PAC10, active compounds read low
[3] = locus YJR075W, strain HOC1, active compounds read low
[4] = locus YMR307W, strain GAS1, active compounds read low

Measured: normalized growth

CN1C[C@@H](CS(=O)(=O)N(C)C)C[C@@H]2c3cccc4c3c(cn4C)C[C@H]21
inactive: [1] 1 | locus YAL040C, strain CLN3, active compounds read low 1.01 | locus YCL061C, strain MRC1 (second series), active compounds read low 1 | locus YDR363W, strain ESC2, active compounds read low 1.01 | locus YER002W, strain NOP16, active compounds read low 1.01 | [2] 1.01 | [3] 1 | [4] 1.03 | locus YNL175C, strain NOP13, active compounds read low 1.01 | locus YNL197C, strain WHI3, active compounds read low 1.02 | locus YNL224C, strain SQS1, active compounds read low 1.01 | locus YOR083W, strain WHI5 (second series), active compounds read low 1.03

Cc1c(C)c(C)c(CO)c(C)c1C
inactive: [1] 0.988 | locus YBR229C, strain ROT2, active compounds read low 1.01 | locus YDL101C, strain DUN1, active compounds read low 1.01 | locus YDR150W, strain NUM1, active compounds read low 0.981 | locus YEL061C, strain CIN8, active compounds read low 0.996 | [2] 0.998 | locus YHR030C, strain SLT2, active compounds read low 1.06 | locus YHR087W, strain rtc3, active compounds read low 1.01 | locus YJL187C, strain SWE1, active compounds read low 1 | locus YJR043C, strain POL32, active compounds read low 1 | [3] 1.04 | locus YLR039C, strain RIC1, active compounds read low 0.98 | locus YLR058C, strain SHM2 (second series), active compounds read low 1.02 | locus YLR085C, strain ARP6, active compounds read low 1.06 | locus YLR262C, strain YPT6, active compounds read low 0.955 | locus YML094W, strain GIM5, active compounds read low 0.996 | locus YMR219W, strain ESC1, active compounds read low 1.01 | locus YMR263W, strain SAP30, active compounds read low 0.993 | [4] 1.03 | locus YNL153C, strain GIM3, active compounds read low 0.97 | locus YNL298W, strain CLA4 (second series), active compounds read low 1.04 | locus YNL322C, strain KRE1, active compounds read low 1.01 | locus YNR030W, strain Alg12, active compounds read low 1 | locus YPL055C, strain LGE1, active compounds read low 0.997 | locus YPL241C, strain CIN2, active compounds read low 0.989 | locus YPR135W, strain CTF4, active compounds read low 1
